Screening results: PubChem BioAssay, several laboratories
The list is not random: actives were taken first. Their share in the collection is about 4.2%.
tim10-1 inh: growth inhibitors of tim10-1 mutant yeast, primary screen, luminescence, uHTS | S. cerevisiae tim10-1 ts strain growth, BacTiter-Glo, 24 h | inhibition, % at 20 µM | AID 463190, 2010 | hit rate 2.2% among 330,000;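 active = inhibition of at least 40%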;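 note: mutant grown at 25 °C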
NLRP3 yeast inh: NALP3 inflammasome inhibitors in reconstituted yeast, primary screen, luminescence, uHTS; hit rate 0.39% among 330,000; inhibition, % at 10 µM; Yeast reconstituted NLRP3/ASC/caspase-1, beta-gal luminescence, 24 h;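 active = inhibition of 50% or more; inactive = inhibition below 50%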
NALP1 yeast inh: NALP1 inflammasome inhibitors in reconstituted yeast, colorimetric, S. cerevisiae, triplicate retest; S. cerevisiae NALP1/ASC/caspase-1 growth, X-gal OD620, 72 h; hit rate 0.61% among 280,000; AID 2071, 2009; inhibition, % at 10 µM; in the data active = inhibition mostly above about 24%, no sharp cut-off; inactive = mostly below about 32%
tim23-1 inh: growth inhibitors of tim23-1 mutant yeast, primary screen, luminescence, uHTS; S. cerevisiae tim23-1 growth, BacTiter-Glo luminescence, 24 h; hit rate 1.3% among 330,000; inhibition, % at 20 µM;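 active = growth inhibition of the mutant yeast at or above 50%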;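 note: temperature-sensitive mutant grown at 25 °C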
TIM10 inh: growth inhibitors of isogenic TIM10 control yeast, primary screen, counter-screen for tim10-1 yeast inhibitor project, luminescence, uHTS; S. cerevisiae TIM10 strain growth, BacTiter-Glo luminescence, 24 h; AID 463195, 2010; inhibition, % at 10 µM; hit rate 1.4% among 330,000;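 active = inhibition of 40% or more at the single tested concentration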;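 note: wild-type TIM10 isogenic control strain grown at permissive 25 °C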
V-ATPase pHluor: regulators of yeast V-ATPase proton pumping, primary screen, pHLuorin cytosolic pH fluorescence; S. cerevisiae; response, % at 10 µM; hit rate 0.37% among 350,000; in the data active = response mostly above about 7.3%, no sharp cut-off; inactive = mostly below about 5.4%; note: actives read high
tim10-1 conf: growth inhibitors of tim10-1 mutant yeast, confirmation, single concentration, luminescence, S. cerevisiae. hit rate 56% among 7,400. inhibition, % at 20 µM. AID 463213, 2010. shares compounds with tim10-1 inh. S. cerevisiae tim10-1 ts strain growth, BacTiter-Glo, 24 h;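 active = inhibition of yeast growth at or above a set limit in either of two repeat tests at 20 µM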;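 note: tim10-1 mutant grown at permissive 25 °C to find synthetic lethal compounds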
Each line names hits and unclear results; the compound was inactive in the other large screens (follow-up assays come after a bar, where shown).

CC(=O)NC(=O)c1cnn(-c2ccccc2)c1N	none
CCCCCCN1C=C/C(=C\C=C(C#N)C#N)c2ccccc21	tim10-1 inh 49 | tim10-1 conf inactive
Cc1ccccc1N/C(=N/S(=O)(=O)c1cc(F)ccc1F)c1ccccc1	none
Cn1nc(C(F)(F)F)c(C(=O)Nc2ccc(F)cc2F)c1Sc1cccc(C(F)(F)F)c1	none
CC[C@H](C)[C@@H](C(=O)N1CCNCC1)n1cc([C@@H](N)CC(C)C)nn1	none
CCN1CCN(C(=O)c2ccc3c(c2)c(C)c(C)n3Cc2ccccc2)CC1	none
O=C(Nc1cccnc1Cl)c1cc2c(s1)-c1ccccc1OC2	none
Cc1c(OCC(=O)NCCCN2CCOCC2)ccc2c3c(c(=O)oc12)CCC3	tim10-1 inh 48.5 | tim10-1 conf inactive
Cc1ccc(-n2c(CNc3ccc(C)c(Cl)c3)n[nH]c2=S)cc1	tim10-1 inh 41 | tim10-1 conf inactive
CCn1nc(C)c(C(=O)Nc2cc(Oc3cc(C)cc(C)c3)cc([N+](=O)[O-])c2)c1C	tim10-1 inh 43 | tim10-1 conf 39
O=C(N/N=C/c1coc2ccccc2c1=O)c1cc(O)cc(O)c1	none
CCOC(=O)N1CCC2(CC1)C(C#N)=C(N)Oc1n[nH]c(C)c12	none
c1coc(C2Nc3ccccc3C3OCCC23)c1 (stereo unspecified)	none
COc1cc2c(c3oc(-c4ccccc4)cc(=O)c13)C=CC(C)(C)O2	tim10-1 inh 47.0 | tim10-1 conf inactive
Cc1ccc(C(=O)CSc2nnc(CNc3ccc(C)cc3C)n2Cc2ccco2)cc1	none
C=CCSC1=N/C(=C\c2cc(OCC)c(OC(C)=O)c([N+](=O)[O-])c2)C(=O)S1	tim10-1 inh 42 | tim10-1 conf inactive
Cc1cccc(C)c1NC(=O)CN1C(=O)NC(C)(CCc2ccccc2)C1=O (stereo unspecified)	none
O=C(CCNC(=O)c1ccccc1Cl)Nc1nc(-c2ccc(F)cc2)cs1	none
CCOC(=O)COn1c(=O)c(-c2ccc(Br)cc2)[n+]([O-])c2ccccc21	none
Cc1nc(N2CCN(c3ccccn3)CC2)c2c(C)c(C(=O)Nc3c(F)cc(F)cc3Br)sc2n1	tim10-1 inh 40 | tim10-1 conf inactive
CCOc1ccc(-c2nnn(CC(=O)N3CCCC(C)C3)n2)cc1 (stereo unspecified)	none
COc1ccccc1-c1cccc([C@@H]2C[C@H]3[C@H](CON3C)CN2Cc2cc(Cl)cc(Cl)c2)c1	none (no result: tim10-1 inh, NLRP3 yeast inh, NALP1 yeast inh, tim23-1 inh, TIM10 inh)
CC(=O)C1=C(C)N(Cc2ccccc2)C(=O)N[C@@H]1c1cccc(C(F)(F)F)c1	tim10-1 inh 41 | tim10-1 conf inactive
Cc1ccc(S(=O)(=O)Nc2cccc(C(=O)N3CCN(c4ccccc4O)CC3)c2)cc1F	none (no result: NALP1 yeast inh)
CCCC1CCC(c2ccc(/C(N)=N/O)cc2)CC1 (stereo unspecified)	none
COc1cccc(Oc2nnnn2-c2ccccc2)c1	tim10-1 inh 41.7 | tim10-1 conf 32.9
COC(=O)c1ccc(NC(=O)CN2CCN(c3ccccc3)CC2)cc1	none
C/C(=N\NC(=O)CO/N=C(\C)c1cccs1)c1ccc(N)cc1	none
Cc1nnnn1/C(=C\c1ccccc1)C(=O)OCC(=O)NC(C)(C)C	tim10-1 inh 45 (no result: NALP1 yeast inh) | tim10-1 conf 34
CCc1ccc(N(C(=O)c2csnn2)C(C(=O)NC(C)(C)C)c2ccccn2)cc1 (stereo unspecified)	none
COC(=O)c1ccc(COc2ccccc2/C=C(\C#N)C(=O)Nc2c(C)cc(C)cc2C)cc1	tim10-1 inh 47.2 | tim10-1 conf inactive
Cc1nc(-c2cccnc2)sc1C(=O)Nc1cccc(C(F)(F)F)c1	tim10-1 inh 43.1 | tim10-1 conf inactive
CCOc1ccc(NC(=S)NNc2ccnc3cc(Cl)ccc23)cc1	tim10-1 inh 47 | tim10-1 conf inactive
CCN(C(=O)c1cc2c(=O)n3cccc(C)c3nc2s1)C1CCCCC1	none
O=C(CCNC(=O)c1ccccc1Cl)Nc1nc(-c2ccccc2Cl)cs1	tim10-1 inh 40.2 | tim10-1 conf inactive
Cc1ccc2c(c1)c1c(n2CC(O)Cn2nc(C)c(Br)c2C)CCCC1 (stereo unspecified)	tim10-1 inh 43 | tim10-1 conf inactive
COc1cc(NC(=O)c2cc(-c3ccccc3Cl)on2)cc(OC)c1OC	tim10-1 inh 45.1 | tim10-1 conf inactive
CC(C)CCNC(=O)C1CCN(Cc2cccc(OCc3ccccc3)c2)CC1	none
CCc1nc2cc(Cl)c(Cl)cc2[nH]1	tim10-1 inh 41 | tim10-1 conf 37
NC(=S)Nc1ncc(CCN2CCOCC2)c(-c2ccc(F)cc2)n1	none
CCN(CC)CCN(C(=O)c1cc2ccccc2cc1OC)c1nc2ccc(OC)cc2s1	tim10-1 inh 56 | tim10-1 conf inactive
COc1ccc(CNC(=S)N/N=C/c2ccc(O)c(OC)c2)cc1	none
CCN(CC)CCCCN1c2ccccc2Sc2ccccc21	tim10-1 inh 41 | tim10-1 conf inactive
O=C(c1ccco1)N1CCN(c2ncnc3scc(-c4ccc(F)cc4)c23)CC1	tim10-1 inh 49 | tim10-1 conf 36
Cc1cccc(NC(=O)c2ccc([N+](=O)[O-])s2)n1	tim10-1 inh 61 | tim10-1 conf 58
Cc1cccc(C(=O)NC(NCCc2ccccc2)C(Cl)(Cl)Cl)c1 (stereo unspecified)	none
CCOC(=O)c1ccc(NC(=O)c2nc[nH]c2C(=O)N2CCN(C(=O)OC(C)(C)C)CC2)cc1	none (no result: NALP1 yeast inh, V-ATPase pHluor)
CC(C)(C)C(=O)NCCN1C(=O)S/C(=C\c2ccc([N+](=O)[O-])cc2)C1=O	tim10-1 inh 57.5 | tim10-1 conf 44.4
COC(=O)c1cc(Cl)cc(Cl)c1OS(=O)(=O)N(C)C	tim10-1 inh 40.7 | tim10-1 conf inactive
Cc1cccc(NC(=S)NC(=O)c2cccs2)n1	tim10-1 inh 45 | tim10-1 conf inactive
CC(C)CC(=O)NC(=S)Nc1ccccc1C(F)(F)F	tim10-1 inh 41 | tim10-1 conf inactive
CN1CCN(c2ccccc2NC(=O)c2ccc(-c3ccc(Cl)c(Cl)c3)o2)CC1	tim10-1 inh 55 | tim10-1 conf 38
O=[N+]([O-])c1c(NCCO)cc(N2CCCCC2)c2nonc12	none
Clc1ccc(OCc2nn3c(-c4ccco4)nnc3s2)cc1	none
O=C(NCc1ccc2c(c1)OCO2)c1nc(S(=O)(=O)Cc2ccccc2)ncc1Cl	tim10-1 inh 55 | tim10-1 conf inactive
O=C(O)c1ccc(/C=N/NC(=S)NC2CCCCC2)cc1	none
